Measured values published in PubChem BioAssay (Tox21).
Inconclusive results are not listed. Activity calls are given as the source filed them. Unless noted, calls follow the shape of the dose curve; as a rule, active = well fitted curve in the direction sought with a large enough effect in the repeat runs; inconclusive = weak or mixed curves; inactive = no such curve, though single readings can be large; an effect the other way counts as inactive or inconclusive.

Experiments:
[1] = qHTS assay to identify small molecule agonists of H2AX - cell viability counter screen (AID 1224847; calls by dose curve; also: nearly all actives have a fitted effect of over 30% in size; also: potency is read from the fitted curve at half-maximal effect;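 as to activity change, negative = cytotoxicity: wild-type CHO-K1 cells; top concentration of the series differs between compounds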)
Method in brief: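 For this counter screen, overnight-attached CHO-K1 cells received test compounds (15 concentrations, 0.76% DMSO final); 3 hr later at 37C, CellTiter-Glo reagent was added and luminescence recorded after 30 min at room temperature.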

[2] = qHTS assay to identify small molecule antagonists of the estrogen related receptor (ERR) signaling pathway from Tox21 library (AID 1224848); also: nearly all actives have a fitted effect of over 50% in size; also: potency is read from the fitted curve at half-maximal effect
Method in brief: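 First, 2,000 ERR cells per well were plated and held 6 h at 37 C/5% CO2. Next, compounds in DMSO were pinned in and left 18 h at 37 C. Finally, ONE-Glo was added and luminescence read after 30 min at room temperature.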

[3] = qHTS assay to identify small molecule agonists of the estrogen related receptor (ERR) signaling pathway from Tox21 library (AID 1224849; calls by dose curve; also: nearly all actives have a fitted effect of over 15% in size); conditions: ERR reporter cell line, ONE-Glo luciferase, 18 h; at 92.4 µM (top of the series) unless noted
Method in brief: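 Luciferase activity in ERR pathway reporter cells served as the agonist readout; exposure lasted 18 h at 37 C, with ONE-Glo detection after 30 min at room temperature.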

[4] = qHTS RealTime-Glo MT Cell Viability Assay in HepG2 cells - 24 hour (AID 1224867); also: nearly all actives have a fitted effect of over 50% in size; also: potency is read from the fitted curve at half-maximal effect
Method in brief: (§1)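 Cell number in HepG2 cultures estimated from NanoLuc luminescence generated by metabolic reduction of a prosubstrate by living cells. The homogeneous, nonlytic format allowed repeated reads at 0, 8, 16, 24, 32 and 40 h of compound exposure.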

[5] = qHTS RealTime-Glo MT Cell Viability Assay in HEK293 cells - 32 hour (AID 1224868); also: nearly all actives have a fitted effect of over 50% in size; also: potency is read from the fitted curve at half-maximal effect; as to activity change, negative = cytotoxic: top concentration of the series differs between compounds
Method in brief: (§2)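 Homogeneous bioluminescent viability format in HEK293 cells (600 cells/well). Following 5 h at 37 C/5% CO2, 23 nL compound was pintooled; the signal was measured repeatedly during 40 h incubation.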

[6] = A CellTox Green Cytotoxicity Assay to monitor cytotoxicity in HEK293 cells - 0 hour (AID 1224869); also: nearly all actives have a fitted effect of over 50% in size
Method in brief: (§3)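 Real-time, in one plate: 600 HEK293 cells/well with dead-cell DNA dye, pinned compound after 5 h, 37 C incubation over 40 h; viable cells give no appreciable fluorescence.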

[7] = qHTS RealTime-Glo MT Cell Viability Assay in HepG2 cells - 40 hour (AID 1224870); also: nearly all actives have a fitted effect of over 50% in size; also: potency is read from the fitted curve at half-maximal effect
Method in brief: (§4)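 HepG2 cells mixed with RealTime-Glo MT reagents (NanoLuc plus cell-permeant prosubstrate) were seeded at 600 cells/well, incubated 5 h at 37 C/5% CO2, then pinned with compounds in DMSO; nonlytic luminescence tracked viability during 40 h treatment.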

[8] = A CellTox Green Cytotoxicity Assay to monitor cytotoxicity in HEK293 cells - 40 hour (AID 1224871); also: nearly all actives have a fitted effect of over 45% in size; also: potency is read from the fitted curve at half-maximal effect
Method in brief: as §3

[9] = qHTS RealTime-Glo MT Cell Viability Assay in HEK293 cells - 16 hour (AID 1224872); also: nearly all actives have a fitted effect of over 50% in size; also: potency is read from the fitted curve at half-maximal effect; as to activity change, negative = cytotoxicity: top concentration of the series differs between compounds
Method in brief: as §2

[10] = qHTS RealTime-Glo MT Cell Viability Assay in HepG2 cells - 8 hour (AID 1224873); also: nearly all actives have a fitted effect of over 55% in size; also: potency is read from the fitted curve at half-maximal effect
Method in brief: as §4

[11] = A CellTox Green Cytotoxicity Assay to monitor cytotoxicity in HEK293 cells - 24 hour (AID 1224875); also: nearly all actives have a fitted effect of over 45% in size; also: potency is read from the fitted curve at half-maximal effect
Method in brief: as §3

[12] = qHTS RealTime-Glo MT Cell Viability Assay in HepG2 cells - 32 hour (AID 1224877); also: nearly all actives have a fitted effect of over 55% in size; also: potency is read from the fitted curve at half-maximal effect
Method in brief: as §1

[13] = A CellTox Green Cytotoxicity Assay to monitor cytotoxicity in HepG2 cells - 40 hour (AID 1224879); also: nearly all actives have a fitted effect of over 40% in size; also: potency is read from the fitted curve at half-maximal effect
Method in brief: (§5)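 Cytotoxicity was tracked as dead-cell DNA fluorescence in HepG2 cells treated with test compounds at 37 C; each time-point value comes from one kinetic series spanning 0, 8, 16, 24, 32 and 40 h.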

[14] = qHTS RealTime-Glo MT Cell Viability Assay in HEK293 cells - 0 hour (AID 1224880); also: top concentration of the series differs between compounds; nearly all actives have a fitted effect of over 45% in size
Method in brief: (§6)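 Kinetic, non-lysing viability readout. Seed HEK293 (600/well) with reagent, incubate 5 h at 37 C/5% CO2, pin 23 nL compound in DMSO, incubate at 37 C, read luminescence at 0, 8, 16, 24, 32, 40 h.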

[15] = A CellTox Green Cytotoxicity Assay to monitor cytotoxicity in HEK293 cells - 32 hour (AID 1224881); also: nearly all actives have a fitted effect of over 40% in size; also: potency is read from the fitted curve at half-maximal effect
Method in brief: as §3

[16] = qHTS RealTime-Glo MT Cell Viability Assay in HEK293 cells - 40 hour (AID 1224874); conditions: RealTime-Glo luminescence; max response: active compounds read low; also: nearly all actives have a fitted effect of over 50% in size; also: potency is read from the fitted curve at half-maximal effect
Method in brief: as §6

[17] = A CellTox Green Cytotoxicity Assay to monitor cytotoxicity in HepG2 cells - 24 hour (AID 1224878); also: nearly all actives have a fitted effect of over 45% in size; also: potency is read from the fitted curve at half-maximal effect
Method in brief: as §5

[18] = A CellTox Green Cytotoxicity Assay to monitor cytotoxicity in HepG2 cells - 0 hour (AID 1224882); also: nearly all actives have a fitted effect of over 35% in size
Method in brief: as §5

[19] = qHTS assay to identify small molecule agonists of the hypoxia (HIF-1) signaling pathway (AID 1224846; active = well fitted activation curve with a large enough effect in the signal ratio in the repeat runs, not every such curve was filed as active; the % refers to the signal ratio)
Method in brief: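 ME-180 HRE-bla reporter cells; compounds in DMSO, 17 h at 37C; read-out beta-lactamase via CCF4-AM FRET.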

[20] = A CellTox Green Cytotoxicity Assay to monitor cytotoxicity in HepG2 cells - 16 hour (AID 1224876); also: nearly all actives have a fitted effect of over 45% in size; also: potency is read from the fitted curve at half-maximal effect
Method in brief: as §5
% is scaled to controls: 0 for no effect and ±100 for the full control effect.

N[C@@H](CSSC[C@H](N)C(=O)O)C(=O)O
inactive: activity change, negative = cytotoxicity [1] -5.28% [at 0.582 µM] | activity, negative = inhibition [2] -3.98% [at 0.349 µM] | activity change, positive = activation [3] -3.33% [at 0.349 µM] | activity change, negative = cytotoxicity [4] -0.491% [at 0.29 µM] | activity change, negative = cytotoxic [5] 5.6% [at 0.29 µM] | cytotoxicity [6] -2.52% [at 0.29 µM] | activity change, negative = cytotoxic [7] -2.12% [at 0.29 µM] | cytotoxicity increase [8] 3.14% [at 0.29 µM] | activity change, negative = cytotoxicity [9] 13.2% [at 0.29 µM] | viability change, negative = cytotoxic [10] 3.56% [at 0.29 µM] | activity change [11] 7.29% [at 0.29 µM, active compounds read high] | activity change, negative = cytotoxic [12] -2.71% [at 0.29 µM] | cytotoxicity increase [13] 5.29% [at 0.29 µM] | activity change, negative = cytotoxicity [14] 18.3% [at 0.29 µM] | cytotoxicity increase [15] 2.69% [at 0.29 µM]

C/C=C/C(=O)Oc1c(CCCCCC(C)C)cc([N+](=O)[O-])cc1[N+](=O)[O-]
inactive: activity change, positive = activation [3] -62.8% | Potency [6] | Potency [14] | Potency [18]
active: Potency [1] 50.5 µM | Potency [2] 6.11 µM | Potency [4] 21.9 µM | Potency [5] 15.5 µM | Potency [7] 43.6 µM | Potency [8] 38.9 µM | Potency [9] 19.5 µM | Potency [10] 21.9 µM | Potency [16] 7.76 µM | Potency [11] 38.9 µM | Potency [12] 38.9 µM | Potency [17] 38.9 µM | Potency [13] 38.9 µM | Potency [15] 38.9 µM

Oc1ccc(-c2ccc(O)cc2)cc1
inactive: outcome [19] | activity change, positive = activation [3] -24.2% | Potency [4] | Potency [6] | Potency [7] | Potency [8] | Potency [10] | Potency [11] | Potency [12] | Potency [17] | Potency [13] | Potency [14] | Potency [15] | Potency [18]

CCCCCCCCC(C)=O
inactive: outcome [19] | Potency [4] | Potency [5] | Potency [6] | Potency [7] | Potency [8] | Potency [9] | Potency [10] | max response [16] 9.37% | Potency [11] | Potency [20] | Potency [12] | Potency [17] | Potency [13] | Potency [14] | Potency [15] | Potency [18]

CCCSS/C(CCO)=C(\C)N(C=O)Cc1cnc(C)nc1N
active: Potency [13] 26.8 µM
inactive: outcome [19] | Potency [6] | Potency [8] | Potency [11] | Potency [20] | Potency [17] | Potency [14] | Potency [15] | Potency [18]

O=C1C=CC(=O)N1c1ccccc1
inactive: activity change, positive = activation [3] -78.1% | Potency [6] | Potency [14]
active: Potency [1] 45 µM | Potency [2] 54.5 µM | Potency [4] 13.8 µM | Potency [5] 11 µM | Potency [7] 11 µM | Potency [8] 11 µM | Potency [9] 15.5 µM | Potency [10] 19.5 µM | Potency [16] 11 µM | Potency [11] 12.3 µM | Potency [20] 19.5 µM | Potency [12] 12.3 µM | Potency [17] 13.8 µM | Potency [13] 12.3 µM | Potency [15] 11 µM

O=C1NCN(c2ccccc2)C12CCN(CCCC(c1ccc(F)cc1)c1ccc(F)cc1)CC2
inactive: activity change, positive = activation [3] -32.9% [at 42.5 µM] | Potency [6] | Potency [14] | Potency [18]
active: Potency [1] 49.2 µM | Potency [2] 21.1 µM | Potency [4] 6.74 µM | Potency [5] 19 µM | Potency [7] 6.74 µM | Potency [8] 23.9 µM | Potency [9] 19 µM | Potency [10] 10.7 µM | Potency [20] 9.52 µM | Potency [12] 6.01 µM | Potency [17] 7.56 µM | Potency [13] 6.74 µM | Potency [15] 23.9 µM

CCCOc1sc(C(=O)N2CCC(c3cc(CN)ccc3F)CC2)c(C)c1Br
active: Potency [1] 46.3 µM | Potency [2] 49.9 µM | Potency [4] 22.5 µM | Potency [5] 22.5 µM | Potency [7] 28.3 µM | Potency [8] 31.8 µM | Potency [9] 20 µM | Potency [16] 31.8 µM | Potency [11] 22.5 µM | Potency [20] 20 µM | Potency [12] 22.5 µM | Potency [17] 20 µM | Potency [13] 15.9 µM | Potency [15] 31.8 µM
inactive: activity change, positive = activation [3] -71.6% | Potency [6] | Potency [18]

O[C@@H](c1cc(C(F)(F)F)nc2c(C(F)(F)F)cccc12)[C@H]1CCCCN1
inactive: outcome [19] | activity change, positive = activation [3] -63.8% [at 42.5 µM] | Potency [6] | Potency [14] | Potency [18]
active: Potency [4] 16.9 µM | Potency [5] 8.49 µM | Potency [7] 13.4 µM | Potency [8] 23.9 µM | Potency [9] 7.56 µM | Potency [10] 23.9 µM | Potency [16] 8.49 µM | Potency [11] 26.8 µM | Potency [20] 23.9 µM | Potency [12] 13.4 µM | Potency [17] 21.3 µM | Potency [13] 15.1 µM | Potency [15] 23.9 µM

CC(=O)c1ccccc1N
inactive: outcome [19] | Potency [4] | Potency [6] | Potency [8] | Potency [10] | Potency [11] | Potency [20] | Potency [12] | Potency [17] | Potency [13] | Potency [14] | Potency [15] | Potency [18]

C=C(C)C(=O)OCCC[Si](Cl)(Cl)Cl
inactive: outcome [19] | Potency [4] | Potency [5] | Potency [6] | Potency [8] | Potency [9] | Potency [10] | max response [16] -5.22% | Potency [11] | Potency [20] | Potency [12] | Potency [17] | Potency [13] | Potency [14] | Potency [18]

NC(=O)C(=O)N/N=C/c1ccc([N+](=O)[O-])o1
inactive: outcome [19] | Potency [4] | Potency [5] | Potency [6] | Potency [7] | Potency [8] | Potency [9] | Potency [10] | max response [16] 5.32% | Potency [11] | Potency [12] | Potency [17] | Potency [14] | Potency [18]

CC(=O)C=O
inactive: outcome [19] | Potency [4] | Potency [5] | Potency [6] | Potency [7] | Potency [8] | Potency [9] | Potency [10] | max response [16] 3.76% | Potency [11] | Potency [20] | Potency [17] | Potency [13] | Potency [14] | Potency [15] | Potency [18]

Cc1occc1SSc1ccoc1C
active: Potency [8] 54.9 µM | Potency [13] 54.9 µM | Potency [15] 54.9 µM
inactive: outcome [19] | Potency [5] | Potency [6] | Potency [7] | Potency [9] | Potency [10] | Potency [12] | Potency [14] | Potency [18]
